# Results: PubChem BioAssay AID1159580 (chemical genetic matrix, 2015)
# Several values for one entry are separate records, joined by “and”; a condition that tells them apart may be missing. Equal entries are not always repeated. Out of some 5,500 compounds screened, about 2,000 (36%) were called active. About 18% were inconclusive and are not listed. The list shows a part of the results. Values without a mark were called inactive. Cut-off read from the data, not from the text of the source: active = normalized growth mostly below about 0.91 (no sharp cut-off); inconclusive = no clear call, values can overlap the other calls; inactive = mostly above about 0.92.
# Assay: chemical genetic growth profiling, strain panel (AID 1159580);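 note: tested at 20 µM; growth read once vehicle control cultures reached saturation at 30 °C; 1 = growth at the plate median or of vehicle wells; lower values mean less growth of the strain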
# Conditions: growth OD
# [1] = S. cerevisiae deletion strains, locus YAL013W, strain DEP1, active compounds read low
# [2] = S. cerevisiae deletion strains, locus YBR229C, strain ROT2, active compounds read low
# [3] = S. cerevisiae deletion strains, locus YDL101C, strain DUN1, active compounds read low
# [4] = S. cerevisiae deletion strains, locus YDL134C, strain PPH21, active compounds read low
# [5] = S. cerevisiae deletion strains, locus YDR150W, strain NUM1, active compounds read low
# [6] = S. cerevisiae deletion strains, locus YEL061C, strain CIN8, active compounds read low
# [7] = S. cerevisiae deletion strains, locus YGR078C, strain PAC10, active compounds read low
# [8] = S. cerevisiae deletion strains, locus YHR030C, strain SLT2, active compounds read low
# [9] = S. cerevisiae deletion strains, locus YJR043C, strain POL32, active compounds read low
# [10] = S. cerevisiae deletion strains, locus YJR075W, strain HOC1, active compounds read low
# [11] = S. cerevisiae deletion strains, locus YKL190W, strain CNB1, active compounds read low
# [12] = S. cerevisiae deletion strains, locus YLR039C, strain RIC1, active compounds read low
# [13] = S. cerevisiae deletion strains, locus YLR262C, strain YPT6, active compounds read low
# [14] = S. cerevisiae deletion strains, locus YMR263W, strain SAP30, active compounds read low
# [15] = S. cerevisiae deletion strains, locus YMR307W, strain GAS1, active compounds read low
# [16] = S. cerevisiae deletion strains, locus YNL153C, strain GIM3, active compounds read low
# [17] = S. cerevisiae deletion strains, locus YNL322C, strain KRE1, active compounds read low
# [18] = S. cerevisiae deletion strains, locus YOL006C, strain TOP1, active compounds read low
# [19] = S. cerevisiae deletion strains, locus YPL055C, strain LGE1, active compounds read low
# [20] = S. cerevisiae deletion strains, locus YPL241C, strain CIN2, active compounds read low
smiles,measurement,setting,value
CC(C)OC(=O)Nc1cccc(Cl)c1,normalized growth,[1],0.988
same,normalized growth,"S. cerevisiae deletion strains, locus YBR021W, strain FUR4, active compounds read low",0.821 (active)
same,normalized growth,[2],0.979
same,normalized growth,"S. cerevisiae deletion strains, locus YCL029C, strain bik1, active compounds read low",0.991
same,normalized growth,"S. cerevisiae deletion strains, locus YDL035C, strain GPR1, active compounds read low",0.966
same,normalized growth,"S. cerevisiae deletion strains, locus YDL074C, strain BRE1, active compounds read low",0.899
same,normalized growth,[3],0.986
same,normalized growth,[4],0.973
same,normalized growth,"S. cerevisiae deletion strains, locus YDL185W, strain tfp1, active compounds read low",0.997
same,normalized growth,"S. cerevisiae deletion strains, locus YDL192W, strain arf1, active compounds read low",0.995
same,normalized growth,"S. cerevisiae deletion strains, locus YDR101C, strain arx1, active compounds read low",0.984
same,normalized growth,[5],0.992
same,normalized growth,"S. cerevisiae deletion strains, locus YDR162C, strain NBP2, active compounds read low",0.979
same,normalized growth,"S. cerevisiae deletion strains, locus YDR318W, strain mcm21, active compounds read low",0.978
same,normalized growth,"S. cerevisiae deletion strains, locus YDR388W, active compounds read low",0.989
same,normalized growth,"S. cerevisiae deletion strains, locus YDR502C, strain sam2, active compounds read low",0.973
same,normalized growth,[6],0.992
same,normalized growth,"S. cerevisiae deletion strains, locus YER110C, active compounds read low",0.986
same,normalized growth,"S. cerevisiae deletion strains, locus YER155C, strain BEM2, active compounds read low",0.987
same,normalized growth,"S. cerevisiae deletion strains, locus YER167W, strain BCK2, active compounds read low",0.949
same,normalized growth,"S. cerevisiae deletion strains, locus YGL078C, strain dbp3, active compounds read low",0.997
same,normalized growth,"S. cerevisiae deletion strains, locus YGL086W, strain mad1, active compounds read low",0.995
same,normalized growth,"S. cerevisiae deletion strains, locus YGL248W, strain PDE1, active compounds read low",0.962
same,normalized growth,[7],0.955
same,normalized growth,"S. cerevisiae deletion strains, locus YGR135W, strain pre9, active compounds read low",0.969
same,normalized growth,"S. cerevisiae deletion strains, locus YGR229C, strain SMI1, active compounds read low",0.941
same,normalized growth,"S. cerevisiae deletion strains, locus YGR252W, strain gcn5, active compounds read low",0.752 (active)
same,normalized growth,[8],0.983 and 1.01
same,normalized growth,"S. cerevisiae deletion strains, locus YHR079C, strain IRE1 (second series), active compounds read low",0.973
same,normalized growth,"S. cerevisiae deletion strains, locus YHR079C, strain IRE1, active compounds read low",0.975
same,normalized growth,"S. cerevisiae deletion strains, locus YHR094C, strain hxt1, active compounds read low",0.988
same,normalized growth,"S. cerevisiae deletion strains, locus YHR129C, strain ARP1, active compounds read low",0.993
same,normalized growth,"S. cerevisiae deletion strains, locus YHR200W, strain rpn10, active compounds read low",0.985
same,normalized growth,"S. cerevisiae deletion strains, locus YIL066C, strain RNR3, active compounds read low",0.905
same,normalized growth,"S. cerevisiae deletion strains, locus YIL073C, strain SPO22, active compounds read low",0.895
same,normalized growth,"S. cerevisiae deletion strains, locus YIL125W, strain kgd1, active compounds read low",0.992
same,normalized growth,"S. cerevisiae deletion strains, locus YIR030C, strain dcg1, active compounds read low",0.981
same,normalized growth,"S. cerevisiae deletion strains, locus YJL095W, strain BCK1, active compounds read low",0.976 and 1
same,normalized growth,"S. cerevisiae deletion strains, locus YJL134W, strain LCB3, active compounds read low",1.01
same,normalized growth,"S. cerevisiae deletion strains, locus YJL168C, strain set2, active compounds read low",0.987
same,normalized growth,"S. cerevisiae deletion strains, locus YJL187C, strain SWE1 (second series), active compounds read low",0.99
same,normalized growth,[9],1.07
same,normalized growth,"S. cerevisiae deletion strains, locus YJR066W, strain TOR1, active compounds read low",0.937
same,normalized growth,[10],0.994
same,normalized growth,"S. cerevisiae deletion strains, locus YKL009W, strain mrt4, active compounds read low",0.954
same,normalized growth,"S. cerevisiae deletion strains, locus YKL068W, active compounds read low",0.997
same,normalized growth,"S. cerevisiae deletion strains, locus YKL085W, strain MDH1 (second series), active compounds read low",0.991
same,normalized growth,"S. cerevisiae deletion strains, locus YKL085W, strain MDH1, active compounds read low",0.991
same,normalized growth,[11],0.98
same,normalized growth,"S. cerevisiae deletion strains, locus YKR001C, strain vps1, active compounds read low",0.958
same,normalized growth,[12],0.951
same,normalized growth,"S. cerevisiae deletion strains, locus YLR058C, strain SHM2, active compounds read low",0.987
same,normalized growth,"S. cerevisiae deletion strains, locus YLR102C, strain apc9, active compounds read low",0.987
same,normalized growth,"S. cerevisiae deletion strains, locus YLR113W, strain HOG1, active compounds read low",0.87
same,normalized growth,[13],0.888
same,normalized growth,"S. cerevisiae deletion strains, locus YLR268W, strain sec22, active compounds read low",0.99
same,normalized growth,"S. cerevisiae deletion strains, locus YLR330W, strain CHS5, active compounds read low",0.995
same,normalized growth,"S. cerevisiae deletion strains, locus YLR342W, strain FKS1 (second series), active compounds read low",0.944
same,normalized growth,"S. cerevisiae deletion strains, locus YLR371W, strain rom2, active compounds read low",0.974
same,normalized growth,"S. cerevisiae deletion strains, locus YLR418C, strain cdc73, active compounds read low",0.828 (active)
same,normalized growth,"S. cerevisiae deletion strains, locus YML016C, strain PPZ1, active compounds read low",0.993
same,normalized growth,"S. cerevisiae deletion strains, locus YML032C, strain rad52, active compounds read low",0.936
same,normalized growth,"S. cerevisiae deletion strains, locus YML124C, strain tub3, active compounds read low",0.985
same,normalized growth,"S. cerevisiae deletion strains, locus YMR078C, strain ctf18, active compounds read low",0.935
same,normalized growth,"S. cerevisiae deletion strains, locus YMR223W, strain ubp8, active compounds read low",0.959
same,normalized growth,[14],0.988
same,normalized growth,[15],0.891
same,normalized growth,"S. cerevisiae deletion strains, locus YNL067W, strain RPL9B, active compounds read low",0.301 (active)
same,normalized growth,"S. cerevisiae deletion strains, locus YNL128W, strain TEP1, active compounds read low",1.01
same,normalized growth,[16],0.999
same,normalized growth,"S. cerevisiae deletion strains, locus YNL183C, strain NPR1, active compounds read low",0.94
same,normalized growth,"S. cerevisiae deletion strains, locus YNL233W, strain BNI4, active compounds read low",1
same,normalized growth,"S. cerevisiae deletion strains, locus YNL250W, strain rad50, active compounds read low",0.955
same,normalized growth,"S. cerevisiae deletion strains, locus YNL271C, strain bni1, active compounds read low",0.976
same,normalized growth,"S. cerevisiae deletion strains, locus YNL298W, strain CLA4, active compounds read low",0.998
same,normalized growth,"S. cerevisiae deletion strains, locus YNL307C, strain MCK1, active compounds read low",0.863 (active)
same,normalized growth,[17],1
same,normalized growth,"S. cerevisiae deletion strains, locus YNR052C, strain pop2, active compounds read low",0.985
same,normalized growth,[18],0.712
same,normalized growth,"S. cerevisiae deletion strains, locus YOL012C, strain htz1",0.915
same,normalized growth,"S. cerevisiae deletion strains, locus YOL147C, strain pex11, active compounds read low",0.98
same,normalized growth,"S. cerevisiae deletion strains, locus YOR061W, strain CKA2, active compounds read low",0.992
same,normalized growth,"S. cerevisiae deletion strains, locus YOR069W, strain VPS5, active compounds read low",0.996
same,normalized growth,"S. cerevisiae deletion strains, locus YOR136W, strain idh2, active compounds read low",0.977
same,normalized growth,"S. cerevisiae deletion strains, locus YOR144C, strain elg1, active compounds read low",0.987
same,normalized growth,"S. cerevisiae deletion strains, locus YOR184W, strain ser1, active compounds read low",0.906
same,normalized growth,"S. cerevisiae deletion strains, locus YOR231W, strain MKK1, active compounds read low",0.985
same,normalized growth,"S. cerevisiae deletion strains, locus YOR316C, strain cot1, active compounds read low",0.995
same,normalized growth,[19],0.955
same,normalized growth,[20],0.994
same,normalized growth,"S. cerevisiae deletion strains, locus YPL256C, strain CLN2, active compounds read low",0.992
same,normalized growth,"S. cerevisiae deletion strains, locus YPR119W, strain clb2, active compounds read low",0.986
same,normalized growth,"S. cerevisiae deletion strains, locus YPR141C, strain kar3, active compounds read low",0.995
same,normalized growth,"S. cerevisiae deletion strains, locus YPR163C, strain tif3, active compounds read low",0.983
same,normalized growth,"S. cerevisiae deletion strains, locus YPR167C, strain met16, active compounds read low",0.986
same,normalized growth,"S. cerevisiae deletion strains, strain wtn01, active compounds read low",0.976
same,normalized growth,"S. cerevisiae strains, strain wild type, active compounds read low",0.997
COC(=O)c1cc(OC)c(OC)cc1NC(=O)Nc1cc(Cl)cc(Cl)c1,normalized growth,[1],0.991
same,normalized growth,[2],0.998
same,normalized growth,[3],1.02
same,normalized growth,[4],0.979
same,normalized growth,[5],0.916
same,normalized growth,[6],1.02
same,normalized growth,[7],1.01
same,normalized growth,[8],0.868
same,normalized growth,"S. cerevisiae deletion strains, locus YHR087W, strain rtc3, active compounds read low",1.02
same,normalized growth,"S. cerevisiae deletion strains, locus YJL187C, strain SWE1, active compounds read low",1.03
same,normalized growth,[9],0.959
same,normalized growth,[10],0.982
same,normalized growth,[11],1.01
same,normalized growth,[12],1.01
same,normalized growth,"S. cerevisiae deletion strains, locus YLR058C, strain SHM2 (second series), active compounds read low",1.01
same,normalized growth,"S. cerevisiae deletion strains, locus YLR085C, strain ARP6, active compounds read low",0.973
same,normalized growth,[13],0.972
same,normalized growth,"S. cerevisiae deletion strains, locus YML094W, strain GIM5, active compounds read low",0.998
same,normalized growth,"S. cerevisiae deletion strains, locus YMR219W, strain ESC1, active compounds read low",1.02
same,normalized growth,[14],0.978
same,normalized growth,[15],1.05
same,normalized growth,[16],1.02
same,normalized growth,"S. cerevisiae deletion strains, locus YNL298W, strain CLA4 (second series), active compounds read low",0.969
same,normalized growth,[17],1.02
same,normalized growth,"S. cerevisiae deletion strains, locus YNR030W, strain Alg12, active compounds read low",0.978
same,normalized growth,[18],1.05
same,normalized growth,[19],1.08
same,normalized growth,[20],0.998
same,normalized growth,"S. cerevisiae deletion strains, locus YPR135W, strain CTF4, active compounds read low",0.926
